# KKLEB cytotox: reduces viability of KKLEB cystic fibrosis airway cells | 0.36% of 360,000 active | KKLEB CF airway cells viability, ATPlite luminescence, overnight; hits give low values; cells stimulated with P. aeruginosa culture filtrate | activity change (cytotoxicity), % at 5 µM | AID 602141;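 active = corrected activity change at or below -50% at 5 µM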
# TROY NFkB inh: blocks TROY-dependent signaling in reporter cells. 0.98% of 360,000 active. Q293 LMP1-TROYcd NF-kB luciferase reporter, 4 h. inhibition, % at 10 µM;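 active = compounds whose plate-normalised and pattern-corrected inhibition of the luciferase reporter signal at the single screening dose is 50% or more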
# LGR2 antag: Drosophila LGR2 receptor signaling inhibition; HEK293 LGR2, CRE-luciferase, bursicon-stimulated, 4 h; inhibition, % at 9.99 µM; 0.35% of 380,000 active; AID 720647;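 active = drop in luminescence signal, shown as inhibition above about 50% in the replicate tests, limit read from the data, passing the limit was not always enough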;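 also: agonist challenge used bursicon conditioned medium at about half maximal strength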
# CF NFkB inh: cystic fibrosis NF-kB activation inhibition; inhibition, % at 5 µM; KKLEB NF-kB-GFP reporter, PAF-induced, GFP fluorescence overnight; AID 588850; 0.86% of 360,000 active;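 active = at least 50% inhibition at 5 µM, scaled per plate between neutral and stimulator controls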;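 also: PAF is a Pseudomonas aeruginosa culture filtrate used as stimulus; plate controls were PAF-stimulated DMSO wells for no effect and unstimulated DMSO wells for full effect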
# TWEAK-Fn14 inh: inhibitors of TWEAK-Fn14 interaction signaling; 2% of 360,000 active; TWEAK-stimulated Fn14 reporter cells, luciferase luminescence, 8 h; inhibition, % at 10 µM; AID 1159606; in the data active = inhibition above about 50%
# EWS-Fli block: blocks EWS/Fli oncoprotein-driven transcription; A673 NR0B1-luciferase reporter, viability-normalised; inhibition, % at 12.6 µM; 0.67% of 350,000 active;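 active = mean inhibition of at least 50% after viability correction, with every replicate also passing that limit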;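 also: firefly luciferase signal divided by Alamar Blue viability fluorescence both relative to DMSO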
# Numbers without * were called inactive; ? = inconclusive; . = not tested or not shown. In the library only some 2.6% were active in any assay of this set; here they are far more common.
SMILES,KKLEB cytotox,TROY NFkB inh,LGR2 antag,CF NFkB inh,TWEAK-Fn14 inh,EWS-Fli block
FC(F)(F)c1nc(N2CCCC2)ncc1-c1nnnn1-c1ccccc1,-4.4,17.7,.,-0.9,51.1*,.
COc1cc(-c2nc(-c3ccccc3)c(-c3cccs3)[nH]2)cc(OC)c1O,10.6,-9.2,.,-71.8,15.5,.
Cn1ncc([N+](=O)[O-])c1C(=O)Nc1ccc2c(c1)OCCO2,-1.9,58.6*,.,-4.5,82.2*,.
COc1ccc(NC(=O)c2cc([N+](=O)[O-])ccc2O)cc1,6.2,86.9*,96.0*,36.6,104.0*,72.8*
O=C(Nc1ccc(Cl)c(Cl)c1)Nc1nnc(-c2ccncc2)s1,-56.3*,8.8,2.0,75.7*,-14.3,.
Cn1nc(C(=O)Nc2ccc(S(=O)(=O)N3CCCCC3)cc2)ccc1=O,3.0,5.2,.,-7.9,104.1*,.
O=c1cc(-c2ccccc2Cl)oc2c(NS(=O)(=O)c3cccs3)ccc(O)c12,-14.8,5.8,-19.7,52.1*,12.2,2.4
C=CCn1c(C)cc(C(=O)COC(=O)c2ccc(N)c([N+](=O)[O-])c2)c1C,-2.3,7.4,-137.3,0.8,35.1,-157.5
CN1C(=O)/C(=C\c2ccc(N(C)C)cc2)OC1=S,2.2,-43.7,-33.5,-99.0,-26.5,-15.0
Nc1ccc(S(=O)(=O)c2cc(O)c3ccccc3c2O)cc1,-11.6,74.1*,-2.1,26.6,78.6*,-2.7
O=c1c2ccccc2cnn1CCOc1ccccc1,3.1,71.8*,86.4*,-27.1,97.1*,.
CCOCCCn1c(SCc2nc3ccccc3s2)nc2ccccc2c1=O,-1.7,52.5*,?,12.6,73.3*,-35.8
Cc1ccc(NC(=O)c2c([N+](=O)[O-])cnn2C)cc1C,0.0,15.2,6.6,-3.1,-21.0,2.8
COCCCNc1cc(C)nc2ccccc12,16.5,-11.1,-9.0,-11.5,6.3,.
CC1CCCN(c2ncnc3c2cnn3-c2ccc(Cl)cc2)C1 (stereo not given),-64.1*,88.6*,97.1*,-60.4,103.7*,86.2*
C=C1CCC[C@]2(C)C[C@H]3OC(=O)C(CNC(CC)CO)[C@H]3CC12 (stereo not given in full),-0.9,3.5,4.5,37.1,57.2*,14.1
CC(=O)OCC(=O)[C@H]1CC[C@H]2[C@@H]3CCC4=CC(=O)CC[C@]4(C)[C@H]3CC[C@]12C,12.3,8.2,4.7,14.4,-4.2,-2.8
COc1ccc(S(=O)(=O)N(C)C[C@@H]2Oc3ccc(NC(=O)CCCCCC(=O)Nc4ccccc4N)cc3C(=O)N([C@@H](C)CO)C[C@@H]2C)cc1,.,.,3.8,.,.,0.0
CN1CCN(c2ccc(NC(=O)c3ccc4ccccc4c3)cc2)CC1,-17.5,64.7*,39.8,10.0,77.5*,22.0
C[C@H](CO)N1C[C@H](C)[C@H](CN(C)S(=O)(=O)c2ccc(Cl)cc2)Oc2ccc(NC(=O)C3CC3)cc2C1=O,.,.,-0.8,.,.,21.9
COCC(=O)N(C)C[C@H]1Oc2cc(-c3ccncc3)ccc2S(=O)(=O)N([C@H](C)CO)C[C@@H]1C,.,.,-20.2,.,.,-6.9
O=C(Nc1ccc(S(=O)(=O)N2CCOCC2)cc1)c1ccc([N+](=O)[O-])o1,-4.0,-1.5,2.9,78.0*,18.1,24.8
O=C(Nc1ccc(/C=C/c2nc3ccccc3o2)cc1)c1c(F)cccc1F,-2.6,58.7*,.,0.8,37.9,.
C[C@@H]1CN([C@@H](C)CO)C(=O)c2cccc(NS(=O)(=O)c3ccc(F)cc3)c2O[C@H]1CN(C)S(=O)(=O)c1ccccc1,.,.,20.9,.,.,-9.1
C[C@@H]1CN([C@H](C)CO)C(=O)c2cc(NC(=O)Nc3ccc4c(c3)OCO4)ccc2O[C@@H]1CN(C)Cc1ccc(Oc2ccccc2)cc1,.,.,3.7,.,.,16.9
COc1ccc(NC(=O)Nc2cccc3c2O[C@@H](CN(C)C(=O)NC(C)C)[C@H](C)CN([C@@H](C)CO)C3=O)cc1,.,.,-9.9,.,.,1.3
CCn1c(N)nc2c1c(=O)n(C)c(=O)n2C,8.1,1.9,-8.4,15.0,12.2,-2.5
